Screens (PubChem)
hgDAF12 agonist = activates the H. glycines DAF-12 receptor ligand-binding domain; HEK293 GAL4-hgDAF12 UAS-luciferase reporter, agonist luminescence; normalized to butyrate control; 370,000 tested, 1.8% active; activation, % at 6.8 µM;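 active means activation above a cutoff set at the mean of all screened compounds plus 3 SD, cut at about 10% in these data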
DAX1 inh-1 = NR0B1 (DAX1) inhibition | inhibition, % at 6.75 µM | 340,000 tested, 0.99% active | P51843 | HEK293 Gal4-DAX1 luciferase reporter, luminescence | AID 504766;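 active means inhibition above the mean over all tested compounds plus 3 SD, cut at about 4.2% in these data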;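 further: inhibition shows as a rise in luminescence from relieved DAX1 repression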
Target sequence (P51843 207-470 limits assumed): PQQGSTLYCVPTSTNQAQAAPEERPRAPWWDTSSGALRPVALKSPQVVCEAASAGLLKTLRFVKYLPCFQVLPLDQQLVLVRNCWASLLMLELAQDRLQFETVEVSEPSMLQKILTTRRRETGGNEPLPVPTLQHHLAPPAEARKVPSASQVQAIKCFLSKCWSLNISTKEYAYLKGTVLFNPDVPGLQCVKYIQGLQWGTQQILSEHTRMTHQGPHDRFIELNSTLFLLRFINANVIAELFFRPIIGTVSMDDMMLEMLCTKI
DAX1 inh-2 = DAX1 (NR0B1) inhibition, primary screen. 370,000 tested, 1.1% active. inhibition, % at 6.8 µM. HEK293T StAR-luciferase reporter, SF-1/DAX-1 repression relief;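 active means inhibition above the mean over all tested compounds plus 3 SD, cut at about 3.6% in these data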;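 further: higher inhibition means more luminescence from relief of DAX-1 repression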
hcDAF12 agonist = H. contortus DAF-12 activation, primary screen; HEK293 hcDAF-12 lit1-tk-luc reporter, luminescence; 0% DMSO, 100% Δ7-dafachronic acid; 370,000 tested, 1.4% active; activation, % at 6.8 µM; AID 652067;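 active means activation above the mean of all tested compounds plus 3 SD, cut at about 5.5% in these data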
SMARCA2 act = activators of SMARCA2 function | AID 652017 | MG213 cells, MMTV-luciferase reporter, dexamethasone, overnight | 370,000 tested, 1% active | activation, % at 9.1 µM; in the data active means activation above about 7.8%
ssDAF12 agonist = activators of S. stercoralis DAF-12 nuclear receptor; 370,000 tested, 1% active; HEK293 ssDAF-12/GRIP1 lit1-tk-luc reporter, luminescence; % of 3 µM dafachronic acid response; activation, % at 6.8 µM;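 active means activation above the mean over all tested compounds plus 3 SD, cut at about 0.9% in these data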
Large screens that a line does not name were inactive. Sampled rows, rich in hits. Any-hit rate of the full collection: about 4.8%.

Nc1ccc2c(c1)oc1ccccc12	hgDAF12 agonist 11.2
Nc1c2c(nc3sc4c(c13)CCCC4)CCCC2	hgDAF12 agonist 10.8
CC(=NCCCO)c1c(O)n(Cc2ccccc2)c(=O)[nH]c1=O	none
C[C@H]1CC[C@@H]2[C@@H](C)[C@H]3[C@H](C[C@H]4[C@@H]5CC=C6C[C@@H](O[C@@H]7O[C@H](CO)[C@H](O)[C@H](O[C@@H]8O[C@H](CO)[C@@H](O)[C@H](O)[C@H]8O)[C@H]7O[C@@H]7O[C@@H](C)[C@H](O)[C@@H](O)[C@H]7O)CC[C@]6(C)[C@H]5CC[C@]34C)N2C1	DAX1 inh-1 4.3
Cc1cc([P+](=O)O)c(C)n1-c1ccc(Br)cc1	ssDAF12 agonist 1.5
COc1cc(C2c3cc4c(c(O)c3CC3COC(=O)C32)OCO4)cc(OC)c1OC (configuration not stated)	none
O=C(c1cc2cc(F)ccc2[nH]1)N1CCC2(CC1)OCCO2	ssDAF12 agonist 1.8
COCCOC(=O)c1c(N)n(Cc2ccco2)c2nc3ccccc3nc12	none
Cc1ccc(-c2nc(N(C)C3CCN(C)CC3)c3ccccc3n2)cc1	hcDAF12 agonist 6.0
Cc1ccc(CS(=O)(=O)Cc2ccc(C(=O)N3CCC4(CC3)OCCO4)o2)cc1	none
CN(C)c1ccc(CCN2CCOCC2)cc1	hgDAF12 agonist 10.8, ssDAF12 agonist 1.2
CCOC(=O)[C@]12Cc3ccccc3[C@H]1N(Cc1ccccc1)C(=O)c1cc(F)c(F)cc12	none (no result: DAX1 inh-1)
CSc1ccc(CN2CCN(Cc3ccccc3Cl)CC2)cc1	none
Cc1c(N=Nc2c(O)n(-c3ccc(Br)cc3)c(=O)[nH]c2=O)c(=O)n(-c2ccccc2)n1C	none
N#Cc1c(/N=C/c2c(O)n(Cc3ccco3)c(=O)[nH]c2=O)sc2c1CCCC2	none
CC1(C)NC(=S)C(C)(C)N1N=O	ssDAF12 agonist 6.5
O=C(c1ccc(F)cc1Cl)N1CCC2(CC1)OCCO2	none
CCC(C)N1C(=O)/C(=C\c2cc3c4c(c2)CCCN4CCC3)C(=O)NC1=S (configuration not stated)	none
N#CC[N+]1(CCCNP2(=O)C=C(c3ccccc3)OC(c3ccccc3)=C2)CCOCC1	DAX1 inh-1 6.2
CN1CCC(N(C)c2ccc(C(N)=O)cc2[N+](=O)[O-])CC1	none
Cc1cc(OC(C)C(=O)NCC2CCC(C(=O)O)CC2)c2c3c(c(=O)oc2c1)CCC3 (configuration not stated)	none
Cn1c(=O)n(C)c2cc([N+](=O)[O-])c(N3CCNCC3)cc21	none
CCc1ccc(OCC(=O)N2CCN(Cc3ccc4c(c3)OCO4)CC2)cc1	none
Cc1ccc(-n2c(/C=C/c3ccccn3)nc3ccccc3c2=O)cc1	none
CN1CCN(c2c(N)c(=O)oc3ccccc23)CC1	none
COC(=O)C1=C(c2ccc(OCc3ccccc3)cc2)C[C@@H]2CC[C@H]1N2C(=O)NCc1ccc(C(C)(C)C)cc1	none
CN1CCN(c2ccc(S(=O)(=O)C(F)(F)F)cc2[N+](=O)[O-])CC1	none
Cc1nc2cc(-c3ccccc3)nn2c(C)c1CCC(=O)N1CCC2(CC1)OCCO2	none
CN1CCN(Cc2cc(=O)n3ccsc3n2)CC1	none
CCC1CN2CCc3cc(OC)c(OC)cc3C2CC1CC1NCCc2c1[nH]c1ccc(O)cc21 (configuration not stated)	none
Nc1ccccc1C(=O)OCc1ccc([N+](=O)[O-])cc1	hgDAF12 agonist 11.2
CCOc1cc(C)cc2oc(=O)c3c(c12)CCCC3	none
O=c1c2ccccc2nc(/C=C/c2ccccn2)n1-c1ccccc1	hgDAF12 agonist 10.5
Cc1ccc(S(=O)(=O)Cc2ccc(C(=O)N3CCC4(CC3)OCCO4)o2)cc1	hcDAF12 agonist 5.8
COc1ccccc1Sc1ccccc1CC(C)N (configuration not stated)	none
CC(C)CNC(=O)c1c(N)n(Cc2ccc3c(c2)OCO3)c2nc3ccccc3nc12	none
C(=NC1CCCCC1)c1c[nH]c2ccccc12	none
CCC(=O)OC1CCC2C3CCC4CC(=O)C=CC4(C)C3CCC12C (configuration not stated)	none
COc1cc(CN2CCNCC2)cc(OC)c1OC	ssDAF12 agonist 1.0
CCC(C)N1C(=O)/C(=C\c2ccc(N3CCCCCC3)cc2)C(=O)NC1=S (configuration not stated)	ssDAF12 agonist 5.5
COc1ccc(CN2CCNCC2)c(OC)c1OC	none
CC(C)C[C@H](NC(=O)[C@@H]1CCCN1C(=O)[C@@H](N)Cc1ccc(O)cc1)C(=O)NCC(N)=O	none
O=c1cc(CN2CCNCC2)nc2sccn12	DAX1 inh-1 4.9
COc1cc(/C=C/[N+](=O)[O-])ccc1OC(=O)c1cccnc1	ssDAF12 agonist 1.3
Cc1nc2ncnn2c(C)c1CCC(=O)N1CCC2(CC1)OCCO2	DAX1 inh-1 4.6
C=C1C[C@]2(O)[C@@]3(C)CCC(=O)C(C)(C)C3=C(O)C(=O)[C@@]2(C)[C@@H]2C(=O)O[C@@](C)(C(=O)OC)C(=O)[C@@]12C	DAX1 inh-1 5.0
CC1CCCCN1CC(O)c1c[nH]c2ccccc12 (configuration not stated)	hcDAF12 agonist 6.4
Cc1cc(OCC(=O)NC(Cc2ccc(Cl)cc2)C(=O)O)c2c3c(c(=O)oc2c1)CCC3 (configuration not stated)	DAX1 inh-1 5.8
COc1cc(C2c3cc4c(cc3CC3COC(=O)C32)OCO4)cc(OC)c1OC (configuration not stated)	DAX1 inh-2 4.4
COC(=O)c1c2[n+](cc3cc(OC)c(OC)cc13)CCc1cc(OC)c(OC)cc1-2	DAX1 inh-1 4.5
NS(=O)(=O)OC(CCc1ccccc1)C(Cl)(Cl)Cl (configuration not stated)	none
COc1ccc2c(c1)C(NC(C)=O)CCc1cc(OC)c(OC)c(OC)c1-2 (configuration not stated)	DAX1 inh-2 3.9
COc1cc2c(c(OC)c1OC)-c1ccc(O)c(=O)cc1C(NC(C)=O)CC2 (configuration not stated)	DAX1 inh-1 6.4
CC1CCCCN1Cc1c[nH]c2ccccc12 (configuration not stated)	none
Cc1ccc2cc(C=C(C#N)C#N)c(Cl)nc2c1	ssDAF12 agonist 1.4
COCCO[C@H]1CC[C@@]2(C)C(=CCC3C2CC[C@@]2(C)C3CC[C@]2(C)O)C1 (some centres not stated)	hgDAF12 agonist 10.6
Nc1nonc1OCCCCOc1nonc1N	ssDAF12 agonist 3.3
COc1cc(C2c3cc(O)c(OC)cc3CC3C(=O)OCC32)ccc1O (configuration not stated)	DAX1 inh-1 4.8
